Experiment [1] deals with Protein translocase subunit SecA (Escherichia coli (strain K12)) (UniProt P10408). In words: Assay to Identify E. coli SecA ATPase Inhibitors. To be noted: 30 µM. In kind it is functional. The arrangement: scale not given: direction of the effect not stated beside the values.
Experiment [2] deals with T1, Ubiquitin-activating enzyme e1, putative (Leishmania donovani (strain BPK282A1)) (UniProt E9BSI1).
T1 sequence (whole entry): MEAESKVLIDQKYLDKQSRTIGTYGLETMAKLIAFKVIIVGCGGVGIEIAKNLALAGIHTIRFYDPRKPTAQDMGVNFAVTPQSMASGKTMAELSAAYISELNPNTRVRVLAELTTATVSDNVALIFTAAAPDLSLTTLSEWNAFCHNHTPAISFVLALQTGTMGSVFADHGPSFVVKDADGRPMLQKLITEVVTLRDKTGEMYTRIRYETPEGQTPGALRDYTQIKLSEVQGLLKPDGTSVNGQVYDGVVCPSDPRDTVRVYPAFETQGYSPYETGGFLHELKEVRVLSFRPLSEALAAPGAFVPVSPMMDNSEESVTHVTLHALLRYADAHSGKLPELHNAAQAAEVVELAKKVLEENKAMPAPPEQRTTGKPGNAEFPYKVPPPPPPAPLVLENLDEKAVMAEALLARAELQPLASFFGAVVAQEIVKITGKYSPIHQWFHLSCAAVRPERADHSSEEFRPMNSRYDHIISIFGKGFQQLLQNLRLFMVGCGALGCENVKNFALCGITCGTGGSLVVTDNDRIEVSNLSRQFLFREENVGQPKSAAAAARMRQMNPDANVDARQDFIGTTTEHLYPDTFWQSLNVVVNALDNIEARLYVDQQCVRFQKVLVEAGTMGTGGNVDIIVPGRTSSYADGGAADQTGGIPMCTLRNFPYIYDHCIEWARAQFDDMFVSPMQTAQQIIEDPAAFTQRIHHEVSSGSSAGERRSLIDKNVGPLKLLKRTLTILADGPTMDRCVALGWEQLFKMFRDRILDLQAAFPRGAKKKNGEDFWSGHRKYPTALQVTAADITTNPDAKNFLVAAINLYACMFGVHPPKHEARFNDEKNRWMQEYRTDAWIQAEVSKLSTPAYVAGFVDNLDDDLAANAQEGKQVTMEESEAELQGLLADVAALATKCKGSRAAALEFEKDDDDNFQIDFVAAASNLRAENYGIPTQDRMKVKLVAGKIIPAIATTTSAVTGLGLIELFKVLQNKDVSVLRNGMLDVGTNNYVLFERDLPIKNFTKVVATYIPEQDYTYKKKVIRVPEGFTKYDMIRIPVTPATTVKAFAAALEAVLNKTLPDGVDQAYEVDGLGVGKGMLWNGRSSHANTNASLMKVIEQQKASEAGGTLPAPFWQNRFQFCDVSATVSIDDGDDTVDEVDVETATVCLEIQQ
In words: Leishmania donovani Ubiquitin Activating Enzyme (LdE1). Set-up: scale not given: direction of the effect not stated beside the values. It counts as functional. To be noted: 30 µM.

Experiment [3] addresses T2, Aspartate--tRNA(Asp/Asn) ligase (Mycobacterium tuberculosis (strain ATCC 25618 / H37Rv)) (UniProt P9WFW3).
T2 sequence (whole entry): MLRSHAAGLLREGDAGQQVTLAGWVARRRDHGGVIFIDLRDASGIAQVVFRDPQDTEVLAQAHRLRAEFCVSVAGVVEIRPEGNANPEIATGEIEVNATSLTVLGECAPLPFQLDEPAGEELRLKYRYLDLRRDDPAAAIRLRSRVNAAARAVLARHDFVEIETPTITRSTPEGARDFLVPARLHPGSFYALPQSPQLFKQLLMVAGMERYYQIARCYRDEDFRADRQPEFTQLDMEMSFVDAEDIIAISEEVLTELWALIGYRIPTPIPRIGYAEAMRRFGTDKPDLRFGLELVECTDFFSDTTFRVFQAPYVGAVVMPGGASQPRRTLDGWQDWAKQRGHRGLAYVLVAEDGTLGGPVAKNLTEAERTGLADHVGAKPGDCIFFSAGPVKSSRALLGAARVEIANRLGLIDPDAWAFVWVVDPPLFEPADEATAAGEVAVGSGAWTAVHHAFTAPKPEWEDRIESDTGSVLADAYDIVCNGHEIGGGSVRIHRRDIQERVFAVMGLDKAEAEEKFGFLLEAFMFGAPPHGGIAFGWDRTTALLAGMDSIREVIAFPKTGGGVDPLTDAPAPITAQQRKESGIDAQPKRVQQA
In words: Assay for Asp RNA synthetase-1 from Mycobacterium tuberculosis. It counts as functional. The arrangement: scale not given: direction of the effect not stated beside the values. The note with it: 30 µM.

Experiment [4] deals with AMP-activated protein kinase, AMPK (Homo sapiens) (UniProt P54646+O43741+P54619+Q9UGJ0+Q9Y478+Q13131+Q9UGI9). In words: AMP-dependent Kinase enzyme assay. An in vitro enzyme assay that detects ADP turnover that is directly proportional to AMPK activity. This uses naive AMPK that is activated during the assay with MK-8722. In kind it is functional. Set-up: scale not given: direction of the effect not stated beside the values. To be noted: 30 µM.

Experiment [5] deals with Sialic acid-binding Ig-like lectin 9 (Homo sapiens) (UniProt Q9Y336). In words: Hs-Siglec9 ALPHAscreen SOP 20170721. Set-up: scale not given: direction of the effect not stated beside the values. The note with it: 10 µM. For orientation: Bead proximity is the source of the signal in Alpha formats.
Sialic acid-binding Ig-like lectin 9 (Homo sapiens), sequence (Q9Y336 whole entry): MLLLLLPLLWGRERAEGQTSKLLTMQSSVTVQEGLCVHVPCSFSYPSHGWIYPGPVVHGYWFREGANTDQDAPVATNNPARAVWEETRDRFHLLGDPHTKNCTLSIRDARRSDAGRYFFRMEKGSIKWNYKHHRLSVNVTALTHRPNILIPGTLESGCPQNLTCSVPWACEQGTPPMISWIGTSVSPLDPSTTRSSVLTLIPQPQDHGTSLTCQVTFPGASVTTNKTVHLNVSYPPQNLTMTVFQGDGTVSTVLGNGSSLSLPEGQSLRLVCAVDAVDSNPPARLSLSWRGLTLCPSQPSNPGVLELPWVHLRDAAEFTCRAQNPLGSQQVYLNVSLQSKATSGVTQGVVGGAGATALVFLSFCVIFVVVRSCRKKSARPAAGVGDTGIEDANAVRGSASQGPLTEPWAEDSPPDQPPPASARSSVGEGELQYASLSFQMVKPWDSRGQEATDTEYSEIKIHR
The test system of the next experiment is Trypanosoma cruzi. The experiment in a line: Trypanosoma cruzi phosphomannomutase and mannose-1-phosphate guanylyltransferase assay. To be noted: 10 µM. The arrangement: scale not given: direction of the effect not stated beside the values. In kind it is functional.
In experiment [6] the target is T3, Arginase-2, mitochondrial (Homo sapiens) (UniProt P78540).
T3 sequence (whole entry): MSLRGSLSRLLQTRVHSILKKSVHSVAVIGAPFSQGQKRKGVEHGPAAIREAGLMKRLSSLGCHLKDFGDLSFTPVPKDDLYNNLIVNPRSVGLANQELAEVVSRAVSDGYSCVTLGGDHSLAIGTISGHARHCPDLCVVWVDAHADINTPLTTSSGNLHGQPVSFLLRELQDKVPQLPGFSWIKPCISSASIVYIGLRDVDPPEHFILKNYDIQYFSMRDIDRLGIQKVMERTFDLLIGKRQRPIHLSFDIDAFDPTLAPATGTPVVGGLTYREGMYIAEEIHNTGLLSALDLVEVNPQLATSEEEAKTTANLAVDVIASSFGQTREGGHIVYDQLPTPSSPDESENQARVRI
The experiment in a line: in vitro enzyme assay to detect the production of urea directly proportional to the activity of Arginase II. In kind it is functional. The arrangement: scale not given: in the data most compounds retested in dose-response had high values. To be noted: 33.3 µM.

Experiment [7] concerns the target T4, Proteasome subunit beta (Trypanosoma cruzi) (UniProt O96673).
T4 sequence (whole entry): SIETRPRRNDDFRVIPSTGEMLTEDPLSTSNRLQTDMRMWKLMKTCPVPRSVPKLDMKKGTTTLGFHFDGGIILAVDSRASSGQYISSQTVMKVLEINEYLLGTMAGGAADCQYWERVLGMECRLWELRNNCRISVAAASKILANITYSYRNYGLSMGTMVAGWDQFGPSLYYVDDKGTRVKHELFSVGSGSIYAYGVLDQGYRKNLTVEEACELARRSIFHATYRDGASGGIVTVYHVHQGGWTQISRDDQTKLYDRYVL
The experiment in a line: Trypanosoma cruzi proteasome chymotrypsin-like activity (TcProtChymo) assay. Set-up: scale not given: in the data most compounds retested in dose-response had high values. The note with it: 9.37 µM. In kind it is functional.

The species named for the next experiment is Homo sapiens. In words: To identify inhibition of the IFN signalling (Jak-Stat) pathway via expression of an eGFP reporter gene under the control of an IFN-stimulated response element (ISRE) containing MxA promoter. It counts as functional. The arrangement: scale not given: direction of the effect not stated beside the values. The note with it: 30 µM. On the technique in general: Reporter assays use an easily measured gene product as a stand-in for the process of interest.

For experiment [8], the target named is Shiga toxin 2 (Escherichia coli O157:H7) (UniProt P09385+P09386). In words: E. coli 0.157:H7 Shiga Toxin SOP - stx2 screening assay. It counts as functional. To be noted: 30 µM. The arrangement: scale not given: direction of the effect not stated beside the values.
The target in experiment [9] is T5, Tyrosyl-tRNA synthetase, putative (Trypanosoma cruzi (strain CL Brener)) (UniProt Q4DSP6).
T5 sequence (whole entry): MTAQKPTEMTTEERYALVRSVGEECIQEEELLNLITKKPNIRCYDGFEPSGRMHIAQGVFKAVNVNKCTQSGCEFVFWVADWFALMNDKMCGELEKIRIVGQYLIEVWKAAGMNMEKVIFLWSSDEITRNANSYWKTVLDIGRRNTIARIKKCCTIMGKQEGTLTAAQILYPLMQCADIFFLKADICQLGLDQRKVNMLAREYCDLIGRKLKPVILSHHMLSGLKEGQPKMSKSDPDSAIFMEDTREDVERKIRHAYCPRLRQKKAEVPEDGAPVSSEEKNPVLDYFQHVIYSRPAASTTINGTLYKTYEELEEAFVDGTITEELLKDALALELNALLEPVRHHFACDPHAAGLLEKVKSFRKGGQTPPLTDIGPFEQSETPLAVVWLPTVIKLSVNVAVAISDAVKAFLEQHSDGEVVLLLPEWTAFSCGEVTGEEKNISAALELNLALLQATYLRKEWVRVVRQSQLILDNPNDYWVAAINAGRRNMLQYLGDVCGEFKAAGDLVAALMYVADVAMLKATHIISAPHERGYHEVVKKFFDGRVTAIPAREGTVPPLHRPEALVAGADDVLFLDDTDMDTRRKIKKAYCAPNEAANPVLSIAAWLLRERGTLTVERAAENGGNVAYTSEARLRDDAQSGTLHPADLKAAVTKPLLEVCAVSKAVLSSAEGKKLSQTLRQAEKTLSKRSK
In words: Trypanosoma cruzi tyrosyl tRNA synthetase (TcYRS) _High Tyrosine SOP. In kind it is functional. The arrangement: scale not given: in the data most compounds retested in dose-response had high values. The note with it: 30 µM.

The target in experiment [10] is T5, Tyrosyl-tRNA synthetase, putative (Trypanosoma cruzi (strain CL Brener)). The experiment in a line: Trypanosoma cruzi tyrosyl tRNA synthetase (TcYRS) SOP. In kind it is functional. Set-up: scale not given: direction of the effect not stated beside the values. To be noted: 30 µM.
The target in experiment [11] is Chromo domain-containing protein 1 (Saccharomyces cerevisiae (strain ATCC 204508 / S288c) (Baker's yeast)) (UniProt P32657). In words: ScCHD-1 Enzyme Inhibition Assay. The note with it: 30 µM. In kind it is functional. The arrangement: scale not given: in the data most compounds retested in dose-response had high values.
Chromo domain-containing protein 1 (Saccharomyces cerevisiae (strain ATCC 204508 / S288c) (Baker's yeast)), sequence (P32657 whole entry, the tested form may be a part): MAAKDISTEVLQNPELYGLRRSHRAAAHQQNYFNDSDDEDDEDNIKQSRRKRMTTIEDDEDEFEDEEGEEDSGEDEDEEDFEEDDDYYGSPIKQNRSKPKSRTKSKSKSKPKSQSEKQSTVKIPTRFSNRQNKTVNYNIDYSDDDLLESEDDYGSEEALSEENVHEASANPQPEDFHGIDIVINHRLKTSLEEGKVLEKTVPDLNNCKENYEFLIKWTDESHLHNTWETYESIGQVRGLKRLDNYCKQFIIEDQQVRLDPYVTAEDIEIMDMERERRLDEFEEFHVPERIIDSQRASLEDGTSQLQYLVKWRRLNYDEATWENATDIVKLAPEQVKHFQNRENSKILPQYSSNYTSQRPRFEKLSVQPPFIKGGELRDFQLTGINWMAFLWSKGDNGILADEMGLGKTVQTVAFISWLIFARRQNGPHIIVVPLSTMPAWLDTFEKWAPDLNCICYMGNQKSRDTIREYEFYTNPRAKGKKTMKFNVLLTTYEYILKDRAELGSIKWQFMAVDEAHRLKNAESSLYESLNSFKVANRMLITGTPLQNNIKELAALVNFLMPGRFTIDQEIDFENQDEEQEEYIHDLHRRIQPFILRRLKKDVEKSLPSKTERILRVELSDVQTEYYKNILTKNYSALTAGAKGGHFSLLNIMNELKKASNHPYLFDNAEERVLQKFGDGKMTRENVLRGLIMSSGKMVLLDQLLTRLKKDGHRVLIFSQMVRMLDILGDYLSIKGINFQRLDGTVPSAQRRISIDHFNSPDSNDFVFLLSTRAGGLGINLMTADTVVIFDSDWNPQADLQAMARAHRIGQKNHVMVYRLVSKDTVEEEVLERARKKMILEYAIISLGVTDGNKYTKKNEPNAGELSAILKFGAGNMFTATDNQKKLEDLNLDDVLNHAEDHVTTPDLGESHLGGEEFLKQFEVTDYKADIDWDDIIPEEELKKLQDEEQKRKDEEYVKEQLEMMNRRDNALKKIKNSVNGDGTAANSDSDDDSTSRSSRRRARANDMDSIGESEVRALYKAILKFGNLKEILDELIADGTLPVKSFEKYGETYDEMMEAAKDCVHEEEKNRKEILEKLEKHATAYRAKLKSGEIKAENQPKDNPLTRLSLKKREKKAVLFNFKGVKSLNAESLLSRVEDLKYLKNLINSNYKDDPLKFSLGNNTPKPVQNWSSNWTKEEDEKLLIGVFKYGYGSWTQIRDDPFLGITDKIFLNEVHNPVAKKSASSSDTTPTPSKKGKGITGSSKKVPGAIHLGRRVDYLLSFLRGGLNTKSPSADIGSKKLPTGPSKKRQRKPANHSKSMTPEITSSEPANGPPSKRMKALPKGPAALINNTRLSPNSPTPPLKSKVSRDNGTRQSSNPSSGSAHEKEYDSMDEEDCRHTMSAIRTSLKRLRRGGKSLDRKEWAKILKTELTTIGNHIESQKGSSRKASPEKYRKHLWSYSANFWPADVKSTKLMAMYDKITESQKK
Experiment [12] addresses T6, Methionyl-tRNA synthetase, putative (Leishmania donovani (strain BPK282A1)) (UniProt E9BF75).
T6 sequence (whole entry): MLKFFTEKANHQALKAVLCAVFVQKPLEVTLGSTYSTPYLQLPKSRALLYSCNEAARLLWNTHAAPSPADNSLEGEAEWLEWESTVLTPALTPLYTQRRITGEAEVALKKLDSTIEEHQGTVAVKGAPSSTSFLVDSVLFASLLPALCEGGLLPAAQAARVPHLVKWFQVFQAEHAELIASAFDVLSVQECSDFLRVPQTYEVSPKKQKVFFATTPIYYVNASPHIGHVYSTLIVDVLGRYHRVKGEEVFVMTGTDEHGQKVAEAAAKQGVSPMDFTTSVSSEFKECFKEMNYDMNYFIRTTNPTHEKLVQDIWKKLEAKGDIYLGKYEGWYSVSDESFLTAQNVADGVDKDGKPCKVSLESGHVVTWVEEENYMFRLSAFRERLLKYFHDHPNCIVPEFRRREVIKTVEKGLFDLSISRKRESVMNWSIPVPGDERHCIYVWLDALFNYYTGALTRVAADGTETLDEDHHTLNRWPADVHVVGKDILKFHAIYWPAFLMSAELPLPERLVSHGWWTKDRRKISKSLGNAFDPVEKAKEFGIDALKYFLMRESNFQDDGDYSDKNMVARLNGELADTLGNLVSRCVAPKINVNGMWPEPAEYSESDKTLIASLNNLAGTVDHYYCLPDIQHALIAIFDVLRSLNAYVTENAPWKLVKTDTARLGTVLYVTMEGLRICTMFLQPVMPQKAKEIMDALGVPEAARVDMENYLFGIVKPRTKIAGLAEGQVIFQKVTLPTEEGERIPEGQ
The experiment in a line: Leishmania donovani Methionine tRNA synthetase (LdMetRS):v7. Dose response assay. In kind it is functional. Set-up: conc 80 nM, time 150 minutes.

In a further experiment the test system is N/A. In words: Trypanosoma cruzi proteasome luciferase counter-screen. The note with it: 9.37 µM. In kind it is functional. Set-up: scale not given: direction of the effect not stated beside the values. A general note: A counterscreen serves to expose hits that act by an unwanted route or on another target.

Drawing on ChEMBL document CHEMBL3988442, “University of Dundee, Small-Polar-MMV Screening Library” (2021), this text covers Percent Effect and PXC50 for four compounds.

“And” between values parts separate entries of the source, which are not always exact repeats. Equal entries are not always repeated. For part of these data: Results with a measured potency or affinity are listed apart. Bounds are passed on as bounds.

Protein translocase subunit SecA (Escherichia coli (strain K12)), sequence (P10408 whole entry): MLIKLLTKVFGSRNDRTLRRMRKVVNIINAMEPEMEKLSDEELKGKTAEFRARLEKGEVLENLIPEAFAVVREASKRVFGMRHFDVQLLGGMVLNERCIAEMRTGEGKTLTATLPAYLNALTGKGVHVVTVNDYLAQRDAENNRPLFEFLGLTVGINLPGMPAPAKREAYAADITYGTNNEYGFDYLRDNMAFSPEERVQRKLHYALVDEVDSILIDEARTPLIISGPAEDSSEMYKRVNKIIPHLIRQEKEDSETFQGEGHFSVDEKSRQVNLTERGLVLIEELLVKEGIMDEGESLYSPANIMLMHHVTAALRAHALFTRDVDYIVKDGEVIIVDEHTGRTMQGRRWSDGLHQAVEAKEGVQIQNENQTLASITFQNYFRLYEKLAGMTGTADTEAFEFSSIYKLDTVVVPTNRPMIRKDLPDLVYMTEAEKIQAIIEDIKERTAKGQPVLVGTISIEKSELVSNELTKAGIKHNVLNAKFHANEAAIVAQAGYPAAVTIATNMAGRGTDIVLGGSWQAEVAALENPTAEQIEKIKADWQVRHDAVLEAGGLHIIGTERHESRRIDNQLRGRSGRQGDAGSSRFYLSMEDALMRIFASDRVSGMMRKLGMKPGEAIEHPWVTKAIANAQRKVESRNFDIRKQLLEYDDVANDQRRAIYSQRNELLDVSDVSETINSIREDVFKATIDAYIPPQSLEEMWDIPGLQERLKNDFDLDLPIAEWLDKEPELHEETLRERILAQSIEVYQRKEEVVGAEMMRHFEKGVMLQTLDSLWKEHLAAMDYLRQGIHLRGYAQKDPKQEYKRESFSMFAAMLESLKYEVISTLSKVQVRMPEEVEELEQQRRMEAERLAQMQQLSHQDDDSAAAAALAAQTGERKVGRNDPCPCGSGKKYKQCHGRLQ

Take `CCN(CC)C(=O)c1ccc(NC(=O)CNc2ccc(F)cc2Cl)cc1`: the Percent Effect in experiment [1] is -1.29%; in experiment [2], 10.5%; in experiment [3], 5.36%; in [4], 5.61%; in [5], 3.25%; in the experiment on Trypanosoma cruzi it was 2.04%. Besides, the Percent Effect in experiment [6] is 0%; in experiment [7], 16.6%; in the experiment filed under Homo sapiens, -29.3%; in experiment [8] it was -38.1%; in experiment [9], 9.57%; in experiment [10] it was 15.6%. In addition, in [11], the Percent Effect is -3.17%.

Compound `Cn1cc(C(=O)Nc2ccccc2)c2ccccc21` gave a PXC50 in experiment [12] (MAX_EFFECT 6.666666667) below 4.

As for `NCC(O)c1cc(Cl)cc(Cl)c1` (stereo not given), the PXC50 in experiment [12] (MAX_EFFECT 9.287257019) and in [12] (MAX_EFFECT 13.11787072) was below 3 each time.

For the compound `CC(C)=CCN1C[C@H]2CC[C@@H]1CN(C(=O)c1c[nH]c(=O)c(Cl)c1)C2`, the Percent Effect in experiment [1] was -4.07%; in [2], 5.48%; in [3], 4.22%; in experiment [4], 2.02%; in [5], 1.06%; in the experiment with Trypanosoma cruzi, -5.16%. Moreover, the Percent Effect is -8.38% in experiment [6]; 35.6% and 31.4% and 37.8% in experiment [7]; 18.4% and 17.9% with N/A; 7.03% in the experiment listed under Homo sapiens; -38% in experiment [8]; 6.25% in [9]. Moreover, the Percent Effect in experiment [10] is 13.6%; in experiment [11] it was -2.95%.
